High-throughput results (PubChem)
HPGD block: HPGD (human) dehydrogenase inhibition | Potency, µM, for the others: at the top dose activity change, negative = inhibition, actives largely listed as inhibitors | P15428 | 150,000 compounds, 4.3% hits | purified HPGD, NADH fluorescence kinetic, PGE2 substrate; active means well fitted inhibition curve with a large enough effect, not every such curve was filed as active; inconclusive means small, poorly fitted or top-dose-only effect, or another doubt; inactive means no such curve, though single readings can be large or run the other way; further: potency means the concentration at half of the fitted maximal effect
Target sequence (P15428 whole entry, looked up): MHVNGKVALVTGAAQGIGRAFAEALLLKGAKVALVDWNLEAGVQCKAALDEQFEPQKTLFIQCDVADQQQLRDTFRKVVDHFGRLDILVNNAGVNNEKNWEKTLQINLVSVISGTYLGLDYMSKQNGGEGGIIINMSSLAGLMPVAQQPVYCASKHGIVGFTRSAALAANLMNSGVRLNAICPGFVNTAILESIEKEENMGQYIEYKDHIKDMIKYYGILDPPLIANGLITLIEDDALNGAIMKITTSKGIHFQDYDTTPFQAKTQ
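NADH formation kinetics: reaction with 30 uM PGE2 and 1 mM NAD+ (final), 20 nM enzyme, Tris-HCl pH 8 with Tween 20, after 15 min compound preincubation at room temperature. Fluorescence change, last versus first of five reads.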
ALDH1A1 inh: blocks purified human ALDH1A1 activity; P00352; 220,000 compounds, 7.3% hits; Potency, µM (doses to about 75.3 µM), for inactives: at the top dose activity, negative = inhibition, usual class: inhibitors; AID 1030; Purified ALDH1A1, NADH fluorescence, propionaldehyde substrate; active means well fitted inhibition curve with a large enough effect, not every such curve was filed as active; inconclusive means small, poorly fitted or top-dose-only effect, or another doubt; inactive means no such curve, though single readings can be large or run the other way;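 further: potency means the concentration at half of the fitted maximal effect; plate controls were no enzyme wells and a reference inhibitor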
Target sequence (P00352 whole entry, looked up): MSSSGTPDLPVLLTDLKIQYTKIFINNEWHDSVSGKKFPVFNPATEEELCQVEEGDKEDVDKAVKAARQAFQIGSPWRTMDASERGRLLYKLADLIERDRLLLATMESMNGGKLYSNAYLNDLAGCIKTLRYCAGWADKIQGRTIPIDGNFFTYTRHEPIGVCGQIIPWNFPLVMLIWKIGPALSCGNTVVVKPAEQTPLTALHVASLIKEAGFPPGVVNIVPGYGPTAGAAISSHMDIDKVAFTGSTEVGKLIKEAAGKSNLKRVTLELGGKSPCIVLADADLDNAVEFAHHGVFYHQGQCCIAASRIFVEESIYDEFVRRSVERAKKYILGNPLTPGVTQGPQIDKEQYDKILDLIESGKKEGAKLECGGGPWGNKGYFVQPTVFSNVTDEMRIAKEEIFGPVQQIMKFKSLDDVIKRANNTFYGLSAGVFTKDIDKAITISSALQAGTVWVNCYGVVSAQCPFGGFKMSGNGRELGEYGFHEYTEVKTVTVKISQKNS
aGal spleen mod: alpha-galactosidase A (human) modulation; P06280; human spleen homogenate, 4MU-alpha-Gal fluorescence, 40 min; Potency, µM (highest dose often 80 µM), for the others: top-dose activity change, negative = inhibition, actives largely listed as inhibitors; 240,000 compounds, 0.008% hits;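 further: potency means the concentration at half of the fitted maximal effect; 0% = enzyme with vehicle and -100% = no enzyme basal signal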
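qHTS titration in buffer at pH 5.0. Alpha-galactosidase activity in spleen homogenate was measured via 4-methylumbelliferone release from 1 mM fluorogenic substrate after 40 min at 37C and a pH 10 stop. AC50 came from Hill fits of control-normalized data.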
PNC assembly inh: blocks assembly of the perinucleolar compartment. PC3M PTB-GFP, PNC prevalence imaging, 16 h; hits give low values. activity change (PNC), negative = inhibition, % at 10 µM. 140,000 compounds, 3.1% hits. AID 2417;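 active means readout at or below -70, meaning at least 70% loss of cells showing the perinucleolar compartment, a nuclear body marking cancer cells; inconclusive means readout between -30 and a set limit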;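 further: plate controls were DMSO wells for no effect and camptothecin positive control wells for full effect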
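Read-out is percentage of cells bearing a perinucleolar compartment, from automated 20x imaging of fixed, Hoechst-stained PC3M PTB-GFP cells. Cells were seeded 4 h, then exposed 16 h to compound (23 nl of library stock) in duplicate plates.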
12-hLO inh: 12-hLO (ALOX12) enzyme inhibition; purified 12-hLO, xylenol orange hydroperoxide absorbance; Potency, µM (titrated, usually from 57.1 µM), for inactives: top-dose activity change, negative = inhibition, usual class: inhibitors; 150,000 compounds, 0.12% hits; further: potency means the concentration at half of the fitted maximal effect; nearly all actives have a fitted effect of over 55% in size
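Hydroperoxide formation by human 12-lipoxygenase from 40 uM arachidonic acid was followed colorimetrically via ferric-xylenol orange complex, using the 573/405 nm absorbance ratio. Enzyme concentration was 150 nM, with 30 min reaction at room temperature.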
GLA inh pH 4.5: blocks human alpha-galactosidase A at pH 4.5; 230,000 tested, under 10 active; activity change, negative = inhibition, % at 105 µM; purified enzyme, 4-MU-alpha-Gal fluorescence, pH 4.5; P06280;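 further: 0% = full activity with enzyme and -100% = basal without enzyme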
Starred values were filed as active, the others as inactive; ? = inconclusive; . = no result shown; ! = repeats disagree; [ ] = dose if it differs, or a comment. A selection: hits, their analogues and other compounds. The true share with any hit is near 10%. Unless noted, the call rests on the fitted dose curve; in most records, active means well fitted curve in the direction sought with a large enough effect; inconclusive means small, poorly fitted or top-dose-only effect, or another doubt; inactive means no such curve, though single readings can be large; an effect the other way counts as inactive or inconclusive. Unless noted, on the % scale 0 is the no-effect control and ±100 the full control effect.

SMILES | HPGD block | ALDH1A1 inh | aGal spleen mod | PNC assembly inh | 12-hLO inh | GLA inh pH 4.5
COc1cc2c(cc1OC)[C@]13CC[N@+]4(C)CC5=CCO[C@H]6CC(=O)N2[C@@H]1[C@@H]6[C@@H]5C[C@]34O | . | . | . | . | 1.0%[11.4 µM] | .
CCC1C(=O)OC[C@H]1Cc1cncn1C (some centres not stated) | -5.2% | 3.8% | -2.3% | . | -4.4% | 8.7
O=C(Nc1ccccc1)c1ccccc1I | . | . | -3.1% | . | . | .
N=C(N)c1ccc(-c2ccc(-c3ccc(C(=N)N)cc3)o2)cc1 | ? | ? | . | . | -0.9%[11.4 µM] | .
CC(=O)NC(Cc1ccc(N(CCCl)CCCl)cc1)C(=O)NC(C(=O)O)C(C)C (configuration not stated) | . | -14.3% | 1.0% | . | . | 8.1
NC(N)=NC(=O)c1nc(Cl)c(N)nc1N | ? | 0.9% | ? | -114.6* | -2.5% | ?
Cc1ccc(N2C(=O)/C(=C/c3ccc(CN(CCC#N)S(C)(=O)=O)o3)C(=O)NC2=S)cc1C | 14.1µM* | 20µM* | 2.6% | 32.5 | -27.0% | 2.8
CCOC(=O)c1ccc(NC(=O)c2c(O)[nH]c(=O)[nH]c2=O)cc1 | 14.1µM* | ? | -2.0% | ? | 2.5% | 0.3
CC(C)CNC(=O)c1c(N)n(Cc2ccc3c(c2)OCO3)c2nc3ccccc3nc12 | ? | ? | -0.6% | 16.5 | -4.0% | 11.3
NCCP(=O)(O)O | -3.1% | ? | . | . | 0.2%[11.4 µM] | .
C=CCN1C(=O)C2(C(C(=O)OCC)=C(N)Oc3ccccc32)c2c1c1ccccc1oc2=O (configuration not stated) | -8.3% | 0.398µM* | 0.3% | -14.6 | -16.8% | -8.0
Nc1c(Cl)c(Cl)nc(C(=O)O)c1Cl | -3.4% | 12.3% | -6.9% | . | 2.7% | .
COc1ccc(CC(=O)Nc2ccc3c(C(F)(F)F)cc(=O)oc3c2)cc1OC | -15.1% | 7.94µM* | -0.6% | 6.9 | -1.7% | -6.9
CC(=Nc1c(C)n(C)n(-c2ccccc2)c1=O)c1c(O)n(Cc2ccccc2)c(=O)[nH]c1=O | 20µM* | -7.7% | 1.0% | 15.6 | -11.8% | -2.4
O=C(O)C1(c2ccc(Cl)cc2)CCC1 | -5.6% | 0.7% | -3.6% | -80.9* | -0.7% | -2.0
CC1(C)[C@@H]2CC[C@]1(C)CN(CCC[N+](C)(C)C)C2 | 0.8% | 9.3%[13.5 µM] | . | . | -0.1%[11.4 µM] | .
OCCOCC#CCN1CCOCC1 | -3.2% | 0.8% | -1.1% | ? | -2.5% | 7.7
Cc1cc(C)cc(N2C(=O)NC(=O)/C(=C/c3cccn3-c3ccc(Cl)cc3)C2=O)c1 | 3.98µM* | 8.8% | 9.7% | 9.9 | -3.2% | -8.7
COc1ccc(C(C)=O)cc1COc1ncnc2ccccc12 | . | 1.78µM* | 4.1% | . | . | 1.5
C/C(=N\Nc1ccccc1)c1c(O)n(Cc2ccccc2)c(=O)[nH]c1=O | 28.2µM* | -2.2% | -4.4% | 29.8 | -18.9% | 20.3
CCC(C)n1c(C)cc(C(N)=O)c1C (configuration not stated) | . | 5.7% | 4.8% | . | . | 7.2
O=C(O)[C@H]1[O][Sb][O][C@@H](C(=O)O)C1O (some centres not stated) | -3.1% | 8.6%[13.5 µM] | . | . | 2.1%[11.4 µM] | .
C[N+]1(C)C2CCC1CC(OC(=O)c1c[nH]c3ccccc13)C2 (configuration not stated) | -25.7% | 22.4µM* | -4.5% | . | . | 2.3
COc1cc(/C=C2\C(=O)NC(=O)N(c3ccccc3)C2=O)cc(OC)c1O | 31.6µM* | ? | -7.8% | 17.6 | -5.1% | -7.6
COc1cc(CCN)ccc1O | -16.5% | -7.3% | ? | . | -4.4% | -0.7
SMILES | HPGD block | ALDH1A1 inh | aGal spleen mod | PNC assembly inh | 12-hLO inh | GLA inh pH 4.5
O=C(N/N=C\C1C(=O)NC(=S)N(c2ccccc2)C1=O)c1ccc(O)cc1 (configuration not stated) | . | 10µM* | 6.9% | . | . | -9.7
C=C1CC[C@H](O)C/C1=C/C=C1\CCC[C@]2(C)[C@H]1CC[C@H]2[C@@H](C)CCCC(C)C | -5.1% | -14.3%[20.9 µM] | 13.9%[29.1 µM] | . | 0.8%[25.6 µM] | 4.0
C=CCN1CC[C@]23c4c5ccc(O)c4O[C@@H]2/C(=N/NC(=O)c2ccccc2)CC[C@@]3(O)[C@H]1C5 | . | . | . | . | -4.8% | .
Oc1ccc([C@H](O)[C@@H]2CCCCN2)cc1O | . | . | . | . | -9.7%[11.4 µM] | .
Nc1ccccc1N=Cc1c(O)n(CCC2=CCCCC2)c(=O)[nH]c1=O | . | 2.82µM* | -4.5% | ? | 1.1% | -3.7
CC(c1ccc(F)cc1)n1cc(C(=O)NCc2ccc3c(c2)OCO3)nn1 (configuration not stated) | . | 0.7% | 4.0% | -89.7* | -10.6% | 5.0
CC(=O)C(O)C(c1ccccc1)c1c(O)c2ccccc2oc1=O (configuration not stated) | . | . | 13.5% | . | . | .
O=C(/C=C/c1ccc2c(c1)OCO2)c1c(O)n(CCC2=CCCCC2)c(=O)[nH]c1=O | -19.2% | 31.6µM* | -0.3% | 44.1 | -1.9% | -7.4
O=C(O)/C=C\c1ccc[c]([Sb](=[O])([OH])[OH])c1 | . | . | . | . | -3.9%[11.4 µM] | .
CN(CCc1ccc(Cl)c(Cl)c1)[C@H]1CCCC[C@H]1N1CCCC1 | -2.7% | 25.1µM* | 4.6% | . | 2.8% | -2.3
CC[C@@H](CO)NC(=O)[C@H]1C=C2c3cccc4[nH]cc(c34)C[C@H]2N(C)C1 | ? | ? | 2.7% | . | -2.5% | 2.9
O=C(C[C@H](c1ccccc1)c1c(O)c2ccccc2oc1=O)c1ccccc1 | -4.6% | 1.6%[13.5 µM] | . | . | -3.6%[11.4 µM] | .
CCCCCCN=C(C)c1c(O)n(Cc2ccccc2)c(=O)[nH]c1=O | -26.3% | 7.4% | 1.4% | -111.4* | -4.0% | 6.3
O=c1[nH]c(=S)n(Cc2ccco2)c(O)c1C=NCc1cccs1 | 25.1µM* | 7.94µM* | -1.1% | -15.7 | -13.2% | -3.8
Cc1ccc(C(=O)C2CN(C)CC2C(=O)c2ccc(C)cc2)cc1 (configuration not stated) | -5.0% | -0.1% | -2.8% | 28.8 | -3.3% | -16.6
NNS(=O)(=O)c1ccc(Sc2ccccn2)c([N+](=O)[O-])c1 | . | ? | 3.7% | . | . | ?
Cn1cc(C(=O)Cc2ccccc2)c2ccccc21 | -5.0% | -13.6% | 8.7% | 2.3 | -1.3% | -1.7
CCOC(=O)C1=C(N)OC2=C(C(=O)CCC2)C12C(=O)N(CC(N)=O)c1ccccc12 (configuration not stated) | -7.0% | 4.1% | 1.5% | -14.5 | 0.1% | -6.3
CC(C)C(=O)CP(=O)(O)O | -9.9% | -5.9%[13.5 µM] | . | . | -0.6%[11.4 µM] | .
O=C(O)[C@@H](O)[C@@H](O)C1[O][Sb][O][C@@H]1CO (some centres not stated) | -11.7% | -18.8%[13.5 µM] | . | . | . | .
c1ccc(CCN2CCOCC2)nc1 | -2.2% | -5.6%[13.5 µM] | . | . | 3.7%[11.4 µM] | .
C(CCOCC1CO1)COCC1CO1 (configuration not stated) | -0.9% | -13.7% | 1.6% | . | 0.3% | .
Cc1cc(C=O)c(C)n1C(C)C | . | 14.1µM* | 7.1% | . | . | 3.0[21.1 µM]
O=C(c1ccccc1)[C@H]1[C@H](c2ccccc2[N+](=O)[O-])N1C1CCCCC1 (some centres not stated) | -20.2% | 2.6%[13.5 µM] | . | . | 0.8%[11.4 µM] | .
NC(Cc1ccc(N(CCCl)CCCl)cc1)C(=O)O (configuration not stated) | 3.3% | 31.6µM* | 13.4% | . | -6.8% | -5.5
